The results in this text go back to paper PMC5700166.

Assay in all cases: protein-binding microarray (PBM); PBM: ~300 nM protein, 6 mM HEPES pH 7.8, 80 mM KCl, 0.5 mM EDTA, 0.5 mM EGTA, 6% glycerol, 35 ng/ul poly-dIdC, 1% milk, 1 h, room temperature; Ap Aiptasia and Nv Nematostella (sea anemones) / Co Capsaspora / Aq Amphimedon (sponge) / Dm Drosophila / Hu human; RHD is the Rel homology domain; high values mean tight binding
Settings in all cases: dsDNA, one strand shown

One assay concerns the target T1, GST-Ap-NF-kB RHD (Exaiptasia pallida (Aiptasia), UniProt A0A913YAJ5 2-422).
T1 sequence: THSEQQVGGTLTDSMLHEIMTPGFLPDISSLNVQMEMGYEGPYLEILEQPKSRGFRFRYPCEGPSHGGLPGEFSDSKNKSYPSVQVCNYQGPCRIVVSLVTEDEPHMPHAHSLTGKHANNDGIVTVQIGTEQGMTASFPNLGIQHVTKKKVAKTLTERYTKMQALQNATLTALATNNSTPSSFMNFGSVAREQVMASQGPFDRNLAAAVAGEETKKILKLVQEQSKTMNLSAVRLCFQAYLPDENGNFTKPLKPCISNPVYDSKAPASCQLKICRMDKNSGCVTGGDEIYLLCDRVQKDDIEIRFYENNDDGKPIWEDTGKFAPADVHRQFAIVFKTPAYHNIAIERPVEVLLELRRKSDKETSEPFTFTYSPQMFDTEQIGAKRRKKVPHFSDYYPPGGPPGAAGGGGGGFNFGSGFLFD

Assay [1] has as its target T2, GST-Nv-NF-kB (Cys allele) (Nematostella vectensis, UniProt E5G601 2-411).
T2 sequence: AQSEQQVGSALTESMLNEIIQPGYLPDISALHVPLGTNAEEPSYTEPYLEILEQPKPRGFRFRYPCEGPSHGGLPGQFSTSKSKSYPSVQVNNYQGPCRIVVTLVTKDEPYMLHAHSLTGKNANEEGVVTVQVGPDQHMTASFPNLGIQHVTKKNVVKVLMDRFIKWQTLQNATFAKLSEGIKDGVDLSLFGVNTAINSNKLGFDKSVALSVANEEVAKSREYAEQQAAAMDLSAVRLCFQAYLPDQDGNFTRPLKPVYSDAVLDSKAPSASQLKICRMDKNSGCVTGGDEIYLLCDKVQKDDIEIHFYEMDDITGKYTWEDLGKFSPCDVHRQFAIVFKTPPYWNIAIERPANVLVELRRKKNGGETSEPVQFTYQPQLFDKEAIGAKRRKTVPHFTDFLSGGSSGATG

A further assay deals with T3, GST-Co-NF-kB (Capsaspora owczarzaki, UniProt F1ARL5 200-546).
T3 sequence: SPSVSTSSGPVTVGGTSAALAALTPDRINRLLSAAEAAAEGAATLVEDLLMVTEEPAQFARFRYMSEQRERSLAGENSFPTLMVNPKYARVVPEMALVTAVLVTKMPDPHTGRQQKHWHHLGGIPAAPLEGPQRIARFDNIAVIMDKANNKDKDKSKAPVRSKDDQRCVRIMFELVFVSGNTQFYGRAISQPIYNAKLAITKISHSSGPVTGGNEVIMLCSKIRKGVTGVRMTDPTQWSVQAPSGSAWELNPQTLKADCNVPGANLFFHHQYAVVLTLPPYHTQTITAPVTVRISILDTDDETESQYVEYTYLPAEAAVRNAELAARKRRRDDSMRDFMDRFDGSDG

For a further assay, the target named is T4, GST-Dm-Relish (Drosophila melanogaster, UniProt Q94527 99-473).
T4 sequence: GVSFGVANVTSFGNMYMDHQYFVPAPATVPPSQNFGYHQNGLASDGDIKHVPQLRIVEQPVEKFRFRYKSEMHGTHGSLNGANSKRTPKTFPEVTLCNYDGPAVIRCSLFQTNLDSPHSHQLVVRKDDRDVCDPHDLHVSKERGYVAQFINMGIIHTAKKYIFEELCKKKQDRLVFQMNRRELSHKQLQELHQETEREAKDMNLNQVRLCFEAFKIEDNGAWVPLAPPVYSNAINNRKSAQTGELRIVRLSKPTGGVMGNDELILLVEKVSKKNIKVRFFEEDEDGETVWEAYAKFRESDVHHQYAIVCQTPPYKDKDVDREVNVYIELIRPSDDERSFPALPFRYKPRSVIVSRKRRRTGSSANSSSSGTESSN

The next assay has as its target T5, GST-Aq-NF-kB (Amphimedon queenslandica, UniProt A9Y5G7 2-389).
T5 sequence: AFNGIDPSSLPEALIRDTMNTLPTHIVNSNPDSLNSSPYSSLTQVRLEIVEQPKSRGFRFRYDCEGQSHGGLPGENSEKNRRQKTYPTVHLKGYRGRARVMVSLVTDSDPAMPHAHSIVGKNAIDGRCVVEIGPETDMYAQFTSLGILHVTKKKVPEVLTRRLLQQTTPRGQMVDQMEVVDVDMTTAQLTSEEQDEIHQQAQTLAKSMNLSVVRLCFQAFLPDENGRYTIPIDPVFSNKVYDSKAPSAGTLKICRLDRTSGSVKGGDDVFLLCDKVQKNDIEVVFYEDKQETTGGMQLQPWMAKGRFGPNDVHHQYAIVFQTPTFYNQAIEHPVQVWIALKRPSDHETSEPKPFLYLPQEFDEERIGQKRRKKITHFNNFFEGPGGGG

Regarding “CCGATTAACATCAAACCCCCCCGTGATGTTAATCGGGTCTTGATTCGCTTGACGCTGCTG”, the binding signal was determined as 6.76 z-score in the assay with GST-Ap-NF-kB RHD; 3.82 z-score in assay [1]; 5.57 z-score with GST-Co-NF-kB; 7 z-score in the assay with GST-Dm-Relish; 4.9 z-score with GST-Aq-NF-kB.

As for “CCGATTAACATCACGTGTTTCCCTGATGTTAATCGGGTCTTGATTCGCTTGACGCTGCTG”, the binding signal with GST-Ap-NF-kB RHD is 2.62 z-score; in assay [1], 2.76 z-score; with GST-Co-NF-kB, 3 z-score; with GST-Dm-Relish, 3.51 z-score; with GST-Aq-NF-kB, 3.35 z-score.

“CCGATTAACATCAAGGGATCCCCTGATGTTAATCGGGTCTTGATTCGCTTGACGCTGCTG”: the binding signal was 8.25 z-score with GST-Ap-NF-kB RHD; 5.8 z-score in assay [1]; 4.18 z-score with GST-Co-NF-kB; 9.18 z-score with GST-Dm-Relish; 6.19 z-score with GST-Aq-NF-kB.

Consider “CCGATTAACATCAAAATAATCCCTGATGTTAATCGGGTCTTGATTCGCTTGACGCTGCTG”, for which the binding signal is 6.46 z-score with GST-Ap-NF-kB RHD; 4.62 z-score in assay [1]; 2.45 z-score with GST-Co-NF-kB; 4.15 z-score with GST-Dm-Relish; 5.15 z-score with GST-Aq-NF-kB.

In the case of “CCGATTAACATCACGGAATACCCTGATGTTAATCGGGTCTTGATTCGCTTGACGCTGCTG”, the binding signal came out at 3.79 z-score in the assay with GST-Ap-NF-kB RHD; 4.14 z-score in assay [1]; 1.67 z-score with GST-Co-NF-kB; 4.64 z-score in the assay with GST-Dm-Relish; 4.52 z-score in the assay with GST-Aq-NF-kB.

As for “CCGATTAACATCAGGATTGCCCCTGATGTTAATCGGGTCTTGATTCGCTTGACGCTGCTG”, the binding signal with GST-Ap-NF-kB RHD came out at 2.91 z-score; in assay [1], 4.26 z-score; with GST-Co-NF-kB it was 1.5 z-score; in the assay with GST-Dm-Relish it was 2.51 z-score; with GST-Aq-NF-kB, 5.63 z-score.

As to “CCGATTAACATCAGGAACCCCCATGATGTTAATCGGGTCTTGATTCGCTTGACGCTGCTG”, the binding signal was 7.5 z-score with GST-Ap-NF-kB RHD; 5 z-score in assay [1]; 2.67 z-score with GST-Co-NF-kB; 9.25 z-score with GST-Dm-Relish; 5.35 z-score with GST-Aq-NF-kB.

For the sequence “CCGATTAACATCAAGGATTTCCCTGATGTTAATCGGGTCTTGATTCGCTTGACGCTGCTG”, the binding signal in the assay with GST-Ap-NF-kB RHD was 4.49 z-score; in assay [1], 6.09 z-score; with GST-Co-NF-kB, 3.24 z-score; in the assay with GST-Dm-Relish it was 6.12 z-score; with GST-Aq-NF-kB, 6.2 z-score.

For the sequence “CCGATTAACATCAAACCCCCCCCTGATGTTAATCGGGTCTTGATTCGCTTGACGCTGCTG”, the binding signal was determined as 7.29 z-score in the assay with GST-Ap-NF-kB RHD; 5.16 z-score in assay [1]; 4.79 z-score with GST-Co-NF-kB; 6.75 z-score with GST-Dm-Relish; 5.35 z-score in the assay with GST-Aq-NF-kB.

Take “CCGATTAACATCAATTTTCCCAATGATGTTAATCGGGTCTTGATTCGCTTGACGCTGCTG”: the binding signal with GST-Ap-NF-kB RHD was determined as 1.98 z-score; in assay [1], 3.86 z-score; with GST-Co-NF-kB, 3.99 z-score; with GST-Dm-Relish, 1.29 z-score; in the assay with GST-Aq-NF-kB, 2.61 z-score.

For “CCGATTAACATCAAAACAGTCCCTGATGTTAATCGGGTCTTGATTCGCTTGACGCTGCTG”, the binding signal with GST-Ap-NF-kB RHD came to 4.53 z-score; in assay [1] it was 5.79 z-score; with GST-Co-NF-kB, 1.26 z-score; in the assay with GST-Dm-Relish it was 3.28 z-score; with GST-Aq-NF-kB, 6.16 z-score.

Consider “CCGATTAACATCAAAAATTGCCCTGATGTTAATCGGGTCTTGATTCGCTTGACGCTGCTG”, for which the binding signal in the assay with GST-Ap-NF-kB RHD was found to be 1.25 z-score; in assay [1], 1.84 z-score; with GST-Co-NF-kB, 1.78 z-score; with GST-Dm-Relish, 1.5 z-score; with GST-Aq-NF-kB, 2.99 z-score.

For “CCGATTAACATCAGGGGAGGTACTGATGTTAATCGGGTCTTGATTCGCTTGACGCTGCTG”, the binding signal in the assay with GST-Ap-NF-kB RHD was found to be 4.21 z-score; in assay [1], 3.43 z-score; with GST-Co-NF-kB, 3.96 z-score; with GST-Dm-Relish it was 6.44 z-score; with GST-Aq-NF-kB, 4.35 z-score.
